Measured values: PubChem BioAssay (NCI)
Values joined by “and” are separate entries in the source; they are usually repeats but may differ in a detail not shown here. Equal entries are not always repeated. The panel holds about 83,000 compounds, 20% with a hit somewhere; the sample as a whole holds those more often.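 A percent growth of 40 corresponds to 60% growth inhibition; 0 means no net growth; -100 means all cells died. Active threshold: below 10.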 Active and inactive are the calls of the source.

Columns and labels:
Assay in all cases: NCI-60 one-dose screen, 48 h (100 = growth as untreated, 0 = no growth, -100 = all killed)
Settings in all cases: 10 µM unless noted
EKVX NSCLC = test system: EKVX NSCLC
SN12C renal = test system: SN12C renal
UO-31 renal = test system: UO-31 renal
TK-10 renal = test system: TK-10 renal
ACHN renal = test system: ACHN renal
CAKI-1 renal = test system: CAKI-1 renal
A498 renal = test system: A498 renal
CCRF-CEM leukemia = test system: CCRF-CEM leukemia
MOLT-4 leukemia = test system: MOLT-4 leukemia
SR leukemia = test system: SR leukemia
RPMI-8226 leukemia = test system: RPMI-8226 leukemia
OVCAR-8 ovarian = test system: OVCAR-8 ovarian
OVCAR-5 ovarian = test system: OVCAR-5 ovarian
OVCAR-4 ovarian = test system: OVCAR-4 ovarian
SK-OV-3 ovarian = test system: SK-OV-3 ovarian
IGROV1 ovarian = test system: IGROV1 ovarian
OVCAR-3 ovarian = test system: OVCAR-3 ovarian
HS 578T breast = test system: HS 578T breast
NCI/ADR-RES ovarian = test system: NCI/ADR-RES ovarian

Structure (SMILES) | growth (EKVX NSCLC) | growth (SN12C renal) | growth (UO-31 renal) | growth (TK-10 renal) | growth (ACHN renal) | growth (CAKI-1 renal) | growth (A498 renal) | growth (CCRF-CEM leukemia) | growth (MOLT-4 leukemia) | growth (SR leukemia) | growth (RPMI-8226 leukemia) | growth (OVCAR-8 ovarian) | growth (OVCAR-5 ovarian) | growth (OVCAR-4 ovarian) | growth (SK-OV-3 ovarian) | growth (IGROV1 ovarian) | growth (OVCAR-3 ovarian) | growth (HS 578T breast) | growth (NCI/ADR-RES ovarian)
CCCCCn1sc(=O)n(Cc2ccc(CNC(=O)C(C)c3ccc(CC(C)C)cc3)cc2)c1=O (stereo not drawn) | 96.9% (inactive) and -65.7% (active) | 95.3% (inactive) and -52.9% (active) | 85.8% (inactive) and -100% (active) | 106% (inactive) and -86.8% (active) | 92.4% (inactive) and -100% (active) | 91.2% (inactive) and -73% (active) | 113% (inactive) and 40% (inactive) | 95.8% (inactive) and 2.99% (active) | 101% (inactive) and -4.68% (active) | 104% (inactive) and 1.27% (active) | 99.7% (inactive) and -24.6% (active) | 92.5% (inactive) and -15% (active) | 103% (inactive) and -53.7% (active) | 90% (inactive) and -47.6% (active) | 97.1% (inactive) and 70.2% (inactive) | 106% (inactive) and -83.2% (active) | 102% (inactive) and -75.4% (active) | 98.4% (inactive) and -7.35% (active) | 99.8% (inactive) and -17.6% (active)
Cc1ccc(OC2CC(n3cnc4ncnc(Cl)c43)OC2Oc2ccc(C)cc2)cc1 (stereo not drawn) | – | – | – | 85% [100 µM] (inactive) and -100% [100 µM] (active) | – | – | – | – | – | – | – | – | – | – | – | – | – | – | –
CCC(C)C1(C2CCCC2)NC(=O)NC1=O (stereo not drawn) | 108% (inactive) and 100% (inactive) | 100% (inactive) and 96% (inactive) | – | 92.4% (inactive) and 118% (inactive) | 111% (inactive) and 108% (inactive) | 112% (inactive) and 94% (inactive) | 108% (inactive) and 81.8% (inactive) | 92.8% (inactive) and 107% (inactive) | 91.2% (inactive) and 106% (inactive) | 92% (inactive) | 93.9% (inactive) and 106% (inactive) | 108% (inactive) and 99.9% (inactive) | – | 102% (inactive) | 99.7% (inactive) and 109% (inactive) | 117% (inactive) and 119% (inactive) | 106% (inactive) and 115% (inactive) | 107% (inactive) and 103% (inactive) | 109% (inactive) and 104% (inactive)
CC1CCCc2sc3nc(NNC(=O)c4cnccn4)n(-c4ccccc4)c(=O)c3c21 (stereo not drawn) | 14.8% (inactive) and 7.14% (active) | 20% (inactive) and 16.7% (inactive) | 8.23% (active) and 5.71% (active) | 30.3% (inactive) and 37.9% (inactive) | 8.58% (active) and 19.9% (inactive) | 5.81% (active) and 0.832% (active) | 27.8% (inactive) | – | 5.36% (active) and 10.6% (inactive) | 1.65% (active) and 26.4% (inactive) | 24.4% (inactive) and 11.4% (inactive) | 12% (inactive) and 9.28% (active) | 29.6% (inactive) and 36.6% (inactive) | -3.93% (active) and -20.4% (active) | 17% (inactive) and -9.04% (active) | 16.9% (inactive) and 14.1% (inactive) | 0.919% (active) and -3.1% (active) | 49.1% (inactive) and 38.1% (inactive) | 3.02% (active) and 5.41% (active)
COc1ccc(/C=c2\[nH]c3nc(=O)c(N4CCOCC4)c(N)n3c2=O)cc1 | – | – | – | 72% [100 µM] (inactive) and 6.01% [100 µM] (active) | – | – | – | – | – | – | – | – | – | – | – | – | – | – | –
COc1ccc(N=C(C)C(C)=Nc2ccc(OC)cc2)cc1 | – | – | – | 77.8% [100 µM] (inactive) and -88.6% [100 µM] (active) | – | – | – | – | – | – | – | – | – | – | – | – | – | – | –
Cn1c(SSc2ccc(-c3cccnc3)n2C)ccc1-c1cccnc1 | 94.8% (inactive) and 99.5% (inactive) | 100% (inactive) and 114% (inactive) | 95.8% (inactive) and 104% (inactive) | 117% (inactive) and 102% (inactive) | 119% (inactive) and 108% (inactive) | 94.3% (inactive) and 103% (inactive) | 82.2% (inactive) and 95.7% (inactive) | 45.2% (inactive) and 68.6% (inactive) | 80.2% (inactive) and 17.5% (inactive) | 86.8% (inactive) and 58.3% (inactive) | 96.5% (inactive) and 92.1% (inactive) | 97.4% (inactive) and 103% (inactive) | 141% (inactive) and 115% (inactive) | 80.3% (inactive) and 101% (inactive) | 131% (inactive) and 120% (inactive) | 103% (inactive) and 88.1% (inactive) | 98.9% (inactive) and 102% (inactive) | – | 103% (inactive) and 101% (inactive)
Oc1ccccc1C=NCC1CCC(CN=Cc2ccccc2O)CC1 (stereo not drawn) | 109% (inactive) | 91% (inactive) | 72.4% (inactive) | 98.2% (inactive) | -13.8% (active) | 46.1% (inactive) | 117% (inactive) | 83.9% (inactive) | 75.6% (inactive) | 69.4% (inactive) | 90.9% (inactive) | 79.9% (inactive) | – | 116% (inactive) | 95% (inactive) | 68.1% (inactive) | 116% (inactive) | 114% (inactive) | 80.4% (inactive)
C=CC1=C(C)C2=NC1=CC1=NC(=C(CC)/C1=C\O)C=C1N=C3C(=C1C)C(=O)[C@H](C(=O)OC)C3=C1NC(=C2)[C@@H](C)[C@@H]1CCC(=O)O | – | – | – | 3.23% [100 µM] (active) and 7.05% [100 µM] (active) | – | – | – | – | – | – | – | – | – | – | – | – | – | – | –
O=C(Nc1ccc([N+](=O)[O-])cc1Cl)c1cc(Cl)ccc1O | -3.89% (active) and 6.47% (active) | -6.44% (active) and 3.08% (active) | -43.8% (active) and -31.8% (active) | -5.15% (active) and 7.49% (active) | -3.01% (active) and 8.03% (active) | -0.639% (active) and -4.62% (active) | – | -20% (active) and 9.33% (active) | -44.2% (active) and -6.34% (active) | -3.74% (active) | -31.8% (active) and 1.92% (active) | -20.6% (active) and 5.74% (active) | 23.6% (inactive) and 41.7% (inactive) | 22.6% (inactive) and 17.4% (inactive) | 4.16% (active) and 12.8% (inactive) | 14.4% (inactive) | -10.7% (active) and -2.45% (active) | -6.4% (active) and -20.7% (active) | -26.7% (active) and -15.9% (active)
COc1cc(Nc2nc3ccccc3nc2NS(=O)(=O)c2ccc(NC(=O)c3ccc(C)c(OC)c3)cc2)cc(OC)c1 | 40.1% (inactive) and 8.65% (active) | 49.1% (inactive) and 14.8% (inactive) | 12.2% (inactive) and -20% (active) | 54.1% (inactive) and -35.5% (active) | 53.1% (inactive) and 1.39% (active) | 62.2% (inactive) and -11.6% (active) | 18.9% (inactive) and -44.3% (active) | – | 37.5% (inactive) and 7.47% (active) | 31.3% (inactive) and 8.54% (active) | 8.4% (active) | 46.6% (inactive) and 5.53% (active) | 71.2% (inactive) and 3.89% (active) | 43.3% (inactive) and -2.71% (active) | 49% (inactive) and -44% (active) | 6.75% (active) and -30.1% (active) | 51.6% (inactive) and 6.96% (active) | 3.34% (active) | 75.5% (inactive) and 2.39% (active)
S=C1SCN(Cc2ccccc2)CN1Cc1ccccc1 | 98.5% (inactive) | 90.5% (inactive) | 26.7% (inactive) | 75.2% (inactive) | 84.5% (inactive) | 76.1% (inactive) | 74.4% (inactive) | 40.4% (inactive) | 70.6% (inactive) | 52.9% (inactive) | 17% (inactive) | 93.3% (inactive) | – | 86.4% (inactive) | 103% (inactive) | 34.5% (inactive) | 32.4% (inactive) | 90.4% (inactive) | 73.6% (inactive)
